Results reported in paper PMC4336329 (PLoS ONE, 2015).
The whole screen tested about 310,000 compounds, of which about 14,000 (4.5%) showed an effect of 50% or more. The effect is printed as a negative number. Only a selection was taken, and strong results are over-represented in it overall.

Molecular target: human ether-à-go-go-related gene (hERG) potassium channel (human, UniProt Q12809)
Experiment: primary screen, population patch clamp on CHO cells stably expressing hERG; higher = less effect of the substance
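Also: peak tail current of the secondary pulse compared with the same well before compound.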

human ether-à-go-go-related gene (hERG) potassium channel, sequence (Q12809 whole entry, looked up): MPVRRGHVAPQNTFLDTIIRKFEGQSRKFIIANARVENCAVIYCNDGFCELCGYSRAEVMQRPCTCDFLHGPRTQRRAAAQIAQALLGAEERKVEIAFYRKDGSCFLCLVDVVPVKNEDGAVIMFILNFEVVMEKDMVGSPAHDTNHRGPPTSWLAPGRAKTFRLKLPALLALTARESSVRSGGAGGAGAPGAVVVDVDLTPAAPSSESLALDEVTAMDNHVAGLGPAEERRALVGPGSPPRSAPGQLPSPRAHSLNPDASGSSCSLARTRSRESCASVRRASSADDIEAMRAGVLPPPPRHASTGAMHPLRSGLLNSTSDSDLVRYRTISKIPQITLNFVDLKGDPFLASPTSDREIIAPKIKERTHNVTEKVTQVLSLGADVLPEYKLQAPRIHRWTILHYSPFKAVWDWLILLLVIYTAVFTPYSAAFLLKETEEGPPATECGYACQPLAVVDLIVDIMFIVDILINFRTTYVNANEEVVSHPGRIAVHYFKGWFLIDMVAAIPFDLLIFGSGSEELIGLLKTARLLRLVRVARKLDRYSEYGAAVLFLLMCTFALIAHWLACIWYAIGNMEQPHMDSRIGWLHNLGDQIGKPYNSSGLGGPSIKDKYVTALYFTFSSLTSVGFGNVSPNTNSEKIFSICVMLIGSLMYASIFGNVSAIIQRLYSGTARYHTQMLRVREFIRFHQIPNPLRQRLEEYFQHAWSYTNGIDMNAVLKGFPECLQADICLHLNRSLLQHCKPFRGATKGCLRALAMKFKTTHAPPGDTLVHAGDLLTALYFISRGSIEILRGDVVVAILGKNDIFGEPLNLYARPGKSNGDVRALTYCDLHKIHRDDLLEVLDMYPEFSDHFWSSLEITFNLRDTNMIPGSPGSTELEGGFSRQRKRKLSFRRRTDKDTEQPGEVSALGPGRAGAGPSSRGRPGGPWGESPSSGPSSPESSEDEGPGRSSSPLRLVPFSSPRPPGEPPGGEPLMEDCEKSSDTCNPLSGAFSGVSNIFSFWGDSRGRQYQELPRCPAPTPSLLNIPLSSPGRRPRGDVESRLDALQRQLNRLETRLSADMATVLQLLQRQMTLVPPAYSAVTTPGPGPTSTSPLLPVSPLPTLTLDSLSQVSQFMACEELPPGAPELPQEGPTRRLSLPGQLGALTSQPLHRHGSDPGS

| SMILES | hERG current change (%, negative = inhibition) at 10uM [%] |
| --- | --- |
| C=CCNC(=O)C(=O)Nc1ccc2c(c1)N(S(=O)(=O)c1cccs1)CCC2 | -14.7 |
| COc1ccc(COCC(O)CN2CCOCC2)cc1OC.Cl (stereo not shown) | 20.8 |
| COc1cccc(-c2cccc(NC(=O)C3CCN(Cc4ccon4)CC3)c2)c1 | -27.8 |
| CC(Sc1nncn1-c1ccccc1)C(=O)Nc1cccc([N+](=O)[O-])c1 (stereo not shown) | -17.2 |
| O=C(c1cc2cc(F)ccc2[nH]1)N(Cc1cccnc1)CC1CCCN(C2CCCCC2)C1 (stereo not shown) | -77.5 |
| COc1ccc(CNC(=S)Nc2ccc(S(N)(=O)=O)cc2)cc1 | 22.1 |
| Cc1ccnc(SCCn2c(N3CCN(C)CC3)nc3c2c(=O)n(C)c(=O)n3C)n1 | 13.6 |
| O=c1cc(-c2cc3ccccc3o2)c2cc(O)ccc2o1 | 13.3 |
| CCCc1ccc(OCC(O)CN2CCc3ccccc3C2)cc1.Cl (stereo not shown) | -71.5 |
| CCCn1c(-c2ccc[nH]c2=O)nc2ccccc21 | 15.6 |
| C=CCn1c(SCC(=O)N2CCCC2=O)nc2sc(CC)cc2c1=O | -70.9 |
| Cc1cccc(NC(=O)CN2CCN(CC(=O)Nc3ccc(-c4ccccc4)cc3)CC2)c1C | -17 |
| CCc1ccc(OCC(=O)N/N=C(\C)c2ccc3c(c2)OCCO3)cc1 | -21.5 |
| O=C1CNC(=O)/C(=C\c2ccccc2)N1 | 11.8 |
| O=C(NCC1CCCO1)c1ccc(Oc2ccc([N+](=O)[O-])cc2Cl)cc1 (stereo not shown) | -41.6 |
| CC(=O)/C=C(\C)Nc1ccc(-c2cnc(-c3ccccc3)o2)cc1 | -4.59 |
| Cc1cc(C)n(-c2nc(C)nc(N)n2)n1 | 10.3 |
| CC(=O)c1ccc(NC(=S)N2CCCC(CO)C2)cc1 (stereo not shown) | 5.17 |
| O=C(Nc1ccc(OC(F)F)cc1)Nc1cccc(C(F)(F)F)c1 | 6.56 |
| COc1ccccc1C(=O)C1CCCN(Cc2ccc3c(c2)OCCO3)C1 (stereo not shown) | -40.5 |
| COC(=O)c1c(NC(=O)c2ccco2)sc2c1CCN(C(C)=O)C2 | -2.22 |
| Cc1ccc(CN2CCC(n3nccc3NC(=O)CCOc3ccccc3)CC2)o1 | -20.7 |
| O=C(Nc1cc(-c2nn(CC(=O)N3CCCCC3)c(=O)c3ccccc23)ccc1N1CCOCC1)c1ccc(Cl)cc1 | -52.6 |
| COc1cc(NC(=O)Cc2c(C(=O)O)n(C)c3ccccc23)cc(OC)c1OC | 35 |

| SMILES | hERG current change (%, negative = inhibition) at 10uM [%] |
| --- | --- |
| CC(C)C[C@@H](COc1ccccc1)N1CCN(CCc2ccccc2)CCC1=O | -77.5 |
| CCN(CC)CCOC(=O)CCc1cccc2ccccc12.O=C(O)C(=O)O | -42.6 |
| CC(Nc1nc(-c2ccccc2F)nc2ccccc12)c1ccccc1 (stereo not shown) | -3.87 |
| O=C1NC(=O)C2(Cc3ccccc3N3CCCC32)C(=O)N1c1cccc(Cl)c1 (stereo not shown) | -18.1 |
| COCCn1nnnc1C(CC(C)C)N1CCN(c2nc3ccccc3s2)CC1 (stereo not shown) | -9.4 |
| O=C(NCC1CCN(C(=O)c2cccc([N+](=O)[O-])c2)CC1)c1cccc([N+](=O)[O-])c1 | -53.5 |
| CCN(Cc1ccc(C#CCCO)cc1)CC1CCCN(CCc2cccc(F)c2)C1 (stereo not shown) | -65.2 |
| O=c1[nH]c(C2CCN(S(=O)(=O)c3ccc(F)cc3)CC2)nc2c1nnn2Cc1ccc2c(c1)OCCO2 | 11.1 |
| Cc1oc(-c2cccc(Cl)c2)nc1CN1CCC(C(=O)NC2CC2)CC1 | 16.2 |
| CN(C)S(=O)(=O)c1ccc(N2CCCC2)c(C(=O)NNC(=O)c2ccc(F)cc2)c1 | 15.5 |
| CCOC(=O)c1ccc(NC(=S)Nc2ccc3[nH]c(=O)[nH]c3c2)cc1 | 1.23 |
| COc1ccc(CCNC(=S)Nc2cc(C)ccc2C)cc1 | -15.9 |
| CN(c1ccccc1)S(=O)(=O)c1ccc(Cl)c(C(=O)OCC(=O)NCc2ccco2)c1 | -25 |
| Cc1cccc(Cn2c(C(C)O)nc3ccccc32)c1 (stereo not shown) | 5.37 |
| C=C(C)COc1ccc2c(C)c(CCC(=O)N3C[C@H]4C[C@@H](C3)c3cccc(=O)n3C4)c(=O)oc2c1 | -60.4 |
| Cc1ccccc1C(=O)c1cccn1CC(=O)NCCCc1ccccc1 | 9.69 |
| O=C(NC1CCS(=O)(=O)C1)c1ccc2c(c1)OCO2 (stereo not shown) | 13 |
| CC(C(=O)NCC(=O)Nc1ccc(F)c(F)c1F)N1CCN(Cc2ccc(C#N)cc2)CC1 (stereo not shown) | -61 |
| O=C(CCCN1CCC(n2c(=O)[nH]c3ccccc32)CC1)c1ccc(F)cc1 | -73 |
| CCOc1ccc(C2c3[nH]c4ccccc4c3CCN2C(=O)Cn2cncn2)cc1 (stereo not shown) | -15 |
| O=C(N/N=C/c1cccnc1)c1cc(Br)ccc1O | 30.5 |
| Cc1ccc(NC(=S)N(CCCN2CCOCC2)Cc2ccccn2)cc1 | -22.8 |
| CC1CCCCN1CCNC(=O)C1CCCN(c2ncnc3c2nc2n3CCCCC2)C1 (stereo not shown) | -14.3 |
| CCOc1ccc(/C=N/NC(=S)NC2CC3CC2C2C=CCC32)cc1 (stereo not shown) | 6.33 |

| SMILES | hERG current change (%, negative = inhibition) at 10uM [%] |
| --- | --- |
| COc1ccc(OCCNC(=S)Nc2cccc3ccccc23)cc1 | 3.79 |
| COc1cccc(NC(=O)c2ccc(S(=O)(=O)NCc3cccnc3)cc2)c1 | -0.62 |
| CCOc1ccccc1OCC(=O)Nc1cc(S(=O)(=O)N2CCCCC2)ccc1N1CCN(CC)CC1 | -71.5 |
| COc1ccc(C(=O)Cn2c(C(=O)/C=C/c3ccccc3)nc3ccccc32)cc1 | -16.4 |
| O=C(NCCc1ccccc1)C1CCC(=O)N(Cc2ccc(Cl)cc2)C1 (stereo not shown) | -20.5 |
| OCCC1CN(C/C(Cl)=C/c2ccccc2)CCN1C1CCCC1 (stereo not shown) | -77.4 |
| CC[n+]1c(/C=C/C=C/N(C(C)=O)c2ccccc2)sc2cc(OC)ccc21.[I-] | -32.8 |
| NNC(=O)CN1C(c2ccc(Cl)cc2)=Nc2ccc(Br)cc2C1c1ccccc1 (stereo not shown) | -53.3 |
| CCCCOCCCNC(=O)N[C@@H](CCSC)C(=O)OC | 16.3 |
| O=C(CSc1nc2c(sc3ccccc32)c(=O)n1CCCN1CCCC1)NCC1CCCO1 (stereo not shown) | -61.6 |
| CNC(=S)NC1CC2CCCC(C1)N2Cc1ccccc1OC (stereo not shown) | -10.1 |
| COc1ccc([C@@H]2CC=C(C(=O)O)CN2S(=O)(=O)c2ccc(Cl)cc2)cc1 | 7.54 |
| O=C(COCc1cc(-c2ccc3c(c2)OCO3)on1)N1CCCCC1 | 4.66 |
| CSc1sc(C)cc1/C=N/O | 6.46 |
| Cc1ccc(CS(=O)(=O)c2ncc(Cl)c(C(=O)Nc3nnc(C(C)C)s3)n2)cc1 | 9.25 |
| CCCCOc1ccc(C2C(C(=O)c3cccs3)=C(O)C(=O)N2CCN2CCOCC2)cc1 (stereo not shown) | 21.8 |
| CCN(CC)CCNC(=O)c1cn(CC)c2ccc(S(=O)(=O)N(C)C)cc2c1=O | 11.1 |
| CCOC(=O)/C(C#N)=N/Nc1c(S(=O)(=O)Cc2ccco2)csc1C(=O)OC | 11.4 |
| COc1ccc(CN2CCC(n3nccc3NC(=O)c3cccc(F)c3)CC2)cc1O | -80.4 |
| COc1cccc(N2C(=O)CC(N3CCN(C(=O)c4ccco4)CC3)C2=O)c1 (stereo not shown) | 9.29 |
| CNC(=O)C(=O)NCCCN1CCOCC1 | 7.92 |
| Cc1ccc(NC(=O)C(=O)NCCN2CCN(C(=O)C(c3ccccc3)c3ccccc3)CC2)cc1 | -9.93 |
| Cc1cccc(C)c1NC(=O)CNc1ccccc1 | 5.02 |
| CCN(CC)CCCNc1nc2cc(OC)c(OC)cc2c2nc(-c3cccnc3)nn12 | -2.29 |

| SMILES | hERG current change (%, negative = inhibition) at 10uM [%] |
| --- | --- |
| Cc1ccc(-c2csc(NC(=O)C3=NN(C4CCS(=O)(=O)C4)C(=O)CC3)n2)cc1 (stereo not shown) | -3.9 |
| COC(=O)C1=C(C)N(Cc2ccccc2)C(=O)N[C@H]1c1cccc(C(F)(F)F)c1 | -8.04 |
| Cc1cnc(NC(=O)CSc2nc3ccccc3c(=O)[nH]2)s1 | -7.72 |
| Cc1ccccc1NC(=O)C[n+]1cc(-c2ccccc2)n2c1CCC2.[Cl-] | 12.9 |
| COC(=O)c1ccc(NC(=O)CSCc2ccccc2)cc1 | -13.8 |
| NC(=O)c1cc(S(=O)(=O)Nc2cccc(Cl)c2)cs1 | -61.2 |
| CCOc1ccc(-c2nnn(CC(=O)c3cc(OC)ccc3OC)n2)cc1 | -7.91 |
| Cc1cccc(Cn2c(SCCN3CCOCC3)nc3c2c(=O)n(C)c(=O)n3C)c1 | -26.2 |
| CCOC(=O)N1CCN(C(=O)CSCC(=O)Nc2nc(-c3ccc(-c4ccccc4)cc3)cs2)CC1 | -11.9 |
| O=C1CCC(C(=O)N2CCN(c3ccccc3)CC2)CN1CC1CCCCC1 (stereo not shown) | -27.5 |
| Cc1ccc(S(=O)(=O)/C(C#N)=C/c2c(N3CCC(C(N)=O)CC3)nc3ccccn3c2=O)cc1 | -55.3 |
| CCOc1ccccc1NC(=O)CN1CCN(C(=O)C2CCCO2)CC1 (stereo not shown) | -10.6 |
| CCOc1ccc(N(CC)S(=O)(=O)c2ccc3c(c2)oc(=O)n3C)cc1 | -5.43 |
| O=C(COC(=O)c1cccs1)Nc1ccc(F)c(F)c1 | 12.2 |
| O=C(COc1ccc2ccccc2c1)N1CCCC1 | -13.3 |
| O=C(O)CCc1ccc(-c2cccs2)n1NC(=O)c1cccs1 | 22.3 |
| CCOCc1nnc(NC(=O)CSc2ccc(C)cc2)s1 | 6.61 |
| CC1=NN(c2ccccc2)C(=O)C1C(=O)c1cc([N+](=O)[O-])cc([N+](=O)[O-])c1 (stereo not shown) | 2 |
| O=C(c1cc(-c2ccccc2Cl)on1)N1CCN(C(=O)c2ccco2)CC1 | -44.2 |
| CCN(CC1CCCN(CCc2cccc(F)c2)C1)C(=O)c1ccc(CSC)o1 (stereo not shown) | -74.5 |
| COc1ccc(C(=O)Nc2ccc(S(=O)(=O)N3CCCCC3C)cc2)c(OC)c1OC (stereo not shown) | -6.46 |
| O=S(=O)(Cc1ccccc1)N1CCC(N2CCN(c3ccccc3)CC2)CC1 | -22.7 |
